The text below walks through data of PubChem BioAssay AID504635 (The Scripps Research Institute Molecular Screening Center, 2011).

Some of the results follow. Unmarked numbers belong to inactive results. The source made the active and inactive calls. Rule as the data show it: active = inhibition above about 18%; inactive = the rest.

This assay has as its target Troponin I, cardiac muscle (Homo sapiens) + Troponin T, cardiac muscle (Homo sapiens) + Troponin C, slow skeletal and cardiac muscles (Homo sapiens) (UniProt P19429+P45379+P63316). Put plainly: calcium desensitizers of cardiac thin filaments – biochemical, fluorescence readout, confirmation (AID 504635). Conditions: reconstituted cardiac thin filaments, calcium sensitivity fluorescence; at 7.15 µM; hits give high values.
In the case of `COc1ccc(NC(=O)CC2COc3ccccc3O2)c(OC)c1` (stereo not given), the inhibition is -2.46%.
As to `CC1CCCC(NC(=O)COC(=O)[C@@H]2CC(O)CN2S(=O)(=O)c2ccc3c(c2)OCCO3)C1C` (stereo not given in full), the inhibition was -1.77%.
With `COc1cc(OC)cc(C(=O)NCC(=O)OCc2csc(-c3ccccc3)n2)c1`, the inhibition was 2.35%.
With `Cc1ccc(S(=O)(=O)N(CC(=O)Nc2cccc([N+](=O)[O-])c2)Cc2ccc(Cl)cc2)cc1`, the inhibition is -1.82%.
On to `C=CCNC(=O)COC(=O)c1ccccc1C(=O)N(C)C1CCCCC1`, for which the inhibition is 0.72%.
`COc1cccc(CNC(=O)C(=O)NCCC2CCCCN2S(=O)(=O)c2ccc(C)cc2)c1` (stereo not given): the inhibition is -4.1%.
For `C/C(=N\NC(=O)C(N)=O)c1ccc2c(c1)OCCO2`, the inhibition was -2.4%.
Regarding `COC(=O)CCc1sc(Nc2ccc(Br)cc2)nc1-c1ccc(OC)cc1`, the inhibition was 1.8%.
Next, `O=C(O)c1cccc(S(=O)(=O)Nc2ccc(O)cc2Sc2nc3ccccc3s2)c1`: -6.09%.
For the molecule `O=c1ccc2c(-c3ccccc3S(=O)(=O)O)c3ccc(O)c(O)c3oc-2c1O`, the inhibition was 154% (active).
Take `Cc1cc(NC(=O)CCC(=O)N(CC(=O)NCC2CCCO2)c2ccccc2)no1` (stereo not given): the inhibition is -4.68%.
For the molecule `Cc1cccc(N(C(=O)Cc2cccs2)C(C(=O)NC2CCCC2)c2ccsc2)c1` (stereo not given), the inhibition was -3.11%.
For `CCCCn1c(=O)c(C(C)=O)c(O)c2ccccc21`, the inhibition was -4.91%.
Next, `COC(=O)c1cccc(N(CC(=O)NCC2CCCO2)C(=O)CCC(=O)Nc2cc(C)on2)c1` (stereo not given): -2.6%; `Cc1ccc(NC(=O)NC2CCCCC2)cc1S(=O)(=O)N1CCOCC1`: -0.15%.
